Test results published in the supplement of paper PMC4466140.

Assays:
Assay in all cases: SPOT peptide array binding signal intensity (averaged, normalized) (arbitrary units (background-subtracted, floor 0; scale differs between SH3 domains)); higher = stronger binding of the SH3 domain to the peptide
SpBzz1-D2 = target: SpBzz1-D2
Outline: (§1)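 Binding signal is given in arbitrary units that differ between domains and is the normalized, background-subtracted spot intensity averaged across replicates. Each GST-SH3 fusion from one of four yeast species was made in E. coli BL21(DE3), purified on glutathione Sepharose and incubated at 10 μg/ml overnight at 4°C on cellulose-bound synthetic 15-mer peptides in which cysteines were replaced by serines. Detection used anti-GST antibody, an HRP anti-mouse secondary and luminol, followed by imaging and Genespotter quantification.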

SpCyk3 = target: SpCyk3
Outline: as §1

SpHof1 = target: SpHof1
Outline: as §1

SpHof1-2 = target: SpHof1-2
Outline: as §1

SpHof1-3 = target: SpHof1-3
Outline: as §1

SpHse1 = target: SpHse1
Outline: as §1

SpLsb1 = target: SpLsb1
Outline: as §1

SpLsb4 = target: SpLsb4
Outline: as §1

SpMyo1 = target: SpMyo1
Outline: as §1

SpNbp2 = target: SpNbp2
Outline: as §1

SpPex13 = target: SpPex13
Outline: as §1

SpRvs167 = target: SpRvs167
Outline: as §1

SpSla1-D1-D2 = target: SpSla1-D1-D2
Outline: as §1

SpSla1-D3 = target: SpSla1-D3
Outline: as §1

AgAbp1 = target: AgAbp1
Outline: as §1

AgBbc1 = target: AgBbc1
Outline: as §1

AgBem1-D1 = target: AgBem1-D1
Outline: as §1

AgBzz1-D1 = target: AgBzz1-D1
Outline: as §1

AgBzz1-D2 = target: AgBzz1-D2
Outline: as §1

AgCyk3 = target: AgCyk3
Outline: as §1

AgFus1 = target: AgFus1
Outline: as §1

AgHof1 = target: AgHof1
Outline: as §1

AgHse1 = target: AgHse1
Outline: as §1

AgLsb1 = target: AgLsb1
Outline: as §1

AgLsb4 = target: AgLsb4
Outline: as §1

AgMyo5 = target: AgMyo5
Outline: as §1

AgNbp2 = target: AgNbp2
Outline: as §1

AgRvs167 = target: AgRvs167
Outline: as §1

AgSho1 = target: AgSho1
Outline: as §1

AgSla1-D1-D2 = target: AgSla1-D1-D2
Outline: as §1

AgSla1-D3 = target: AgSla1-D3
Outline: as §1

CaAbp1-D1 = target: CaAbp1-D1
Outline: as §1

CaAbp1-D2 = target: CaAbp1-D2
Outline: as §1

CaBbc1 = target: CaBbc1
Outline: as §1

CaBem1-D1 = target: CaBem1-D1
Outline: as §1

CaBzz1-D1 = target: CaBzz1-D1
Outline: as §1

CaBzz1-D2 = target: CaBzz1-D2
Outline: as §1

CaCyk3 = target: CaCyk3
Outline: as §1

CaFus1 = target: CaFus1
Outline: as §1

CaHof1 = target: CaHof1
Outline: as §1

CaHse1 = target: CaHse1
Outline: as §1

CaLsb1 = target: CaLsb1
Outline: as §1

CaLsb4 = target: CaLsb4
Outline: as §1

CaMyo5 = target: CaMyo5
Outline: as §1

CaNbp2 = target: CaNbp2
Outline: as §1

CaRvs167 = target: CaRvs167
Outline: as §1

CaRvs167-3 = target: CaRvs167-3
Outline: as §1

CaSho1 = target: CaSho1
Outline: as §1

CaSla1-D1-D2 = target: CaSla1-D1-D2
Outline: as §1

CaSla1-D3 = target: CaSla1-D3
Outline: as §1

ScAbp1 = target: ScAbp1
Outline: as §1

ScBbc1 = target: ScBbc1
Outline: as §1

ScBem1-D1 = target: ScBem1-D1
Outline: as §1

ScBzz1-D1 = target: ScBzz1-D1
Outline: as §1

ScBzz1-D2 = target: ScBzz1-D2
Outline: as §1

ScCyk3 = target: ScCyk3
Outline: as §1

ScFus1 = target: ScFus1
Outline: as §1

ScHof1 = target: ScHof1
Outline: as §1

ScHse1 = target: ScHse1
Outline: as §1

ScLsb1 = target: ScLsb1
Outline: as §1

ScLsb2 = target: ScLsb2
Outline: as §1

ScLsb3 = target: ScLsb3
Outline: as §1

ScLsb4 = target: ScLsb4
Outline: as §1

ScMyo3 = target: ScMyo3
Outline: as §1

ScMyo5 = target: ScMyo5
Outline: as §1

ScNbp2 = target: ScNbp2
Outline: as §1

ScPex13 = target: ScPex13
Outline: as §1

ScRvs167 = target: ScRvs167
Outline: as §1

ScSho1 = target: ScSho1
Outline: as §1

ScSla1-D1-D2 = target: ScSla1-D1-D2
Outline: as §1

ScSla1-D3 = target: ScSla1-D3
Outline: as §1

SpAbp1-D1 = target: SpAbp1-D1
Outline: as §1

SpBbc1 = target: SpBbc1
Outline: as §1

SpBzz1-D1 = target: SpBzz1-D1
Outline: as §1

## WTQRRGPLVVYAEDN
SpBzz1-D2
  SPOT peptide array binding signal intensity: ≤ 0
SpCyk3
  SPOT peptide array binding signal intensity: 7
SpHof1
  SPOT peptide array binding signal intensity: 29.5
SpHof1-2
  SPOT peptide array binding signal intensity: 22.5
SpHof1-3
  SPOT peptide array binding signal intensity: 23
SpHse1
  SPOT peptide array binding signal intensity: 66.2
SpLsb1
  SPOT peptide array binding signal intensity: ≤ 0
SpLsb4
  SPOT peptide array binding signal intensity: 31
SpMyo1
  SPOT peptide array binding signal intensity: 16
SpNbp2
  SPOT peptide array binding signal intensity: 2
SpPex13
  SPOT peptide array binding signal intensity: 19
SpRvs167
  SPOT peptide array binding signal intensity: 16
SpSla1-D1-D2
  SPOT peptide array binding signal intensity: 3
SpSla1-D3
  SPOT peptide array binding signal intensity: 6

## NRARYLPQNPDIIAG
AgAbp1
  SPOT peptide array binding signal intensity: ≤ 0
AgBbc1
  SPOT peptide array binding signal intensity: ≤ 0
AgBem1-D1
  SPOT peptide array binding signal intensity: ≤ 0
AgBzz1-D1
  SPOT peptide array binding signal intensity: 9
AgBzz1-D2
  SPOT peptide array binding signal intensity: 19
AgCyk3
  SPOT peptide array binding signal intensity: ≤ 0
AgFus1
  SPOT peptide array binding signal intensity: 8
AgHof1
  SPOT peptide array binding signal intensity: 3.5
AgHse1
  SPOT peptide array binding signal intensity: 85
AgLsb1
  SPOT peptide array binding signal intensity: 1
AgLsb4
  SPOT peptide array binding signal intensity: 7
AgMyo5
  SPOT peptide array binding signal intensity: 0.5
AgNbp2
  SPOT peptide array binding signal intensity: ≤ 0
AgRvs167
  SPOT peptide array binding signal intensity: 0.5
AgSho1
  SPOT peptide array binding signal intensity: 1
AgSla1-D1-D2
  SPOT peptide array binding signal intensity: 2
AgSla1-D3
  SPOT peptide array binding signal intensity: 3.25
CaAbp1-D1
  SPOT peptide array binding signal intensity: ≤ 0
CaAbp1-D2
  SPOT peptide array binding signal intensity: ≤ 0
CaBbc1
  SPOT peptide array binding signal intensity: ≤ 0
CaBem1-D1
  SPOT peptide array binding signal intensity: ≤ 0
CaBzz1-D1
  SPOT peptide array binding signal intensity: 58
CaBzz1-D2
  SPOT peptide array binding signal intensity: 26.5
CaCyk3
  SPOT peptide array binding signal intensity: ≤ 0
CaFus1
  SPOT peptide array binding signal intensity: 29
CaHof1
  SPOT peptide array binding signal intensity: ≤ 0
CaHse1
  SPOT peptide array binding signal intensity: 13.8
CaLsb1
  SPOT peptide array binding signal intensity: 1
CaLsb4
  SPOT peptide array binding signal intensity: 4
CaMyo5
  SPOT peptide array binding signal intensity: 4.25

## TKPTPPPKPSHLKPK
AgAbp1
  SPOT peptide array binding signal intensity: 784
AgBbc1
  SPOT peptide array binding signal intensity: 125
AgBem1-D1
  SPOT peptide array binding signal intensity: ≤ 0
AgBzz1-D1
  SPOT peptide array binding signal intensity: 150
AgBzz1-D2
  SPOT peptide array binding signal intensity: 13
AgCyk3
  SPOT peptide array binding signal intensity: 0.5
AgFus1
  SPOT peptide array binding signal intensity: ≤ 0
AgHof1
  SPOT peptide array binding signal intensity: 3.5
AgHse1
  SPOT peptide array binding signal intensity: 18
AgLsb1
  SPOT peptide array binding signal intensity: 0.5
AgLsb4
  SPOT peptide array binding signal intensity: ≤ 0
AgMyo5
  SPOT peptide array binding signal intensity: ≤ 0
AgNbp2
  SPOT peptide array binding signal intensity: ≤ 0
AgRvs167
  SPOT peptide array binding signal intensity: 2.67
AgSho1
  SPOT peptide array binding signal intensity: 72
AgSla1-D1-D2
  SPOT peptide array binding signal intensity: ≤ 0
AgSla1-D3
  SPOT peptide array binding signal intensity: ≤ 0
CaAbp1-D1
  SPOT peptide array binding signal intensity: 655
CaAbp1-D2
  SPOT peptide array binding signal intensity: 1210
CaBbc1
  SPOT peptide array binding signal intensity: 159
CaBem1-D1
  SPOT peptide array binding signal intensity: ≤ 0
CaBzz1-D1
  SPOT peptide array binding signal intensity: 1030
CaBzz1-D2
  SPOT peptide array binding signal intensity: 357
CaCyk3
  SPOT peptide array binding signal intensity: ≤ 0
CaFus1
  SPOT peptide array binding signal intensity: ≤ 0
CaHof1
  SPOT peptide array binding signal intensity: 1.5
CaHse1
  SPOT peptide array binding signal intensity: 5.75
CaLsb1
  SPOT peptide array binding signal intensity: 0.5
CaLsb4
  SPOT peptide array binding signal intensity: ≤ 0
CaMyo5
  SPOT peptide array binding signal intensity: 1
CaNbp2
  SPOT peptide array binding signal intensity: ≤ 0
CaRvs167
  SPOT peptide array binding signal intensity: 4
CaRvs167-3
  SPOT peptide array binding signal intensity: 6
CaSho1
  SPOT peptide array binding signal intensity: 44.5
CaSla1-D1-D2
  SPOT peptide array binding signal intensity: 9.5
CaSla1-D3
  SPOT peptide array binding signal intensity: 0.5
ScAbp1
  SPOT peptide array binding signal intensity: 1010
ScBbc1
  SPOT peptide array binding signal intensity: ≤ 0
ScBem1-D1
  SPOT peptide array binding signal intensity: 1.5
ScBzz1-D1
  SPOT peptide array binding signal intensity: 4
ScBzz1-D2
  SPOT peptide array binding signal intensity: 59.5
ScCyk3
  SPOT peptide array binding signal intensity: ≤ 0
ScFus1
  SPOT peptide array binding signal intensity: 7.5
ScHof1
  SPOT peptide array binding signal intensity: 2
ScHse1
  SPOT peptide array binding signal intensity: 4
ScLsb1
  SPOT peptide array binding signal intensity: 0.5
ScLsb2
  SPOT peptide array binding signal intensity: ≤ 0
ScLsb3
  SPOT peptide array binding signal intensity: 1800
ScLsb4
  SPOT peptide array binding signal intensity: ≤ 0
ScMyo3
  SPOT peptide array binding signal intensity: 0.5
ScMyo5
  SPOT peptide array binding signal intensity: ≤ 0
ScNbp2
  SPOT peptide array binding signal intensity: 13
ScPex13
  SPOT peptide array binding signal intensity: 981
ScRvs167
  SPOT peptide array binding signal intensity: 4.17
ScSho1
  SPOT peptide array binding signal intensity: 1320
ScSla1-D1-D2
  SPOT peptide array binding signal intensity: 11
ScSla1-D3
  SPOT peptide array binding signal intensity: 1.75
SpAbp1-D1
  SPOT peptide array binding signal intensity: 481
SpBbc1
  SPOT peptide array binding signal intensity: 0.5
SpBzz1-D1
  SPOT peptide array binding signal intensity: 344
SpBzz1-D2
  SPOT peptide array binding signal intensity: ≤ 0
SpCyk3
  SPOT peptide array binding signal intensity: ≤ 0
SpHof1
  SPOT peptide array binding signal intensity: 2
SpHof1-2
  SPOT peptide array binding signal intensity: ≤ 0
SpHof1-3
  SPOT peptide array binding signal intensity: 64
SpHse1
  SPOT peptide array binding signal intensity: 9.25
SpLsb1
  SPOT peptide array binding signal intensity: 251
SpLsb4
  SPOT peptide array binding signal intensity: 43.5
SpMyo1
  SPOT peptide array binding signal intensity: ≤ 0
SpNbp2
  SPOT peptide array binding signal intensity: 2.5
SpPex13
  SPOT peptide array binding signal intensity: 7
SpRvs167
  SPOT peptide array binding signal intensity: 142
SpSla1-D1-D2
  SPOT peptide array binding signal intensity: ≤ 0
SpSla1-D3
  SPOT peptide array binding signal intensity: 2.5
